From PubChem
TRPV1 ag: human TRPV1 agonism | actives 0.19% (n = 320,000) | activation, % at 8.33 µM | AID 540275 | TRPV1-expressing cells, Fluo-8 calcium influx, agonist mode | Q8NER1; in the data active = activation above about 80%; inconclusive = between about 30% and that limit; note: 0% is about no effect
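Cells expressing TRPV1 were dye-loaded with Fluo-8 and read kinetically: 10 s baseline, 3 min after compound (agonist portion), then 2 min after EC20 capsaicin (allosteric enhancer portion). Calcium-bound dye fluorescence at 480/520 nm.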
VP16 counter: inhibits Gal4-VP16 luciferase reporter, ROR gamma counter-screen. Drosophila S2 Gal4-VP16 UAS-luciferase, luminescence, 20 h. Potency, µM (series often up to 53.6 µM), for the others: at the top dose activity, negative = inhibition, usual class: inhibitors. actives 3.5% (n = 310,000);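 note: Gal4-VP16 expression switched on by copper sulfate through the metallothionein promoter; potency is the fitted concentration of half-maximal effect; % is set by controls: 0 for no effect and ±100 for the full control effect; nearly all actives have a fitted effect of over 50% in size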
uPA generation: blocks generation of uPA at the cell surface. cell surface uPA generation assay, qHTS. Potency, µM (doses to about 38.3 µM), without a hit: top-dose activity change, negative = inhibition, usual class: inhibitors. actives 0.31% (n = 330,000). AID 540303; active = well fitted inhibition curve with a large enough effect; inconclusive = small, poorly fitted or top-dose-only effect; inactive = no such curve, though single readings can be large or run the other way; tested in mouse RAW 264.7 cells; note: potency is the fitted concentration of half-maximal effect; % is set by controls: 0 for no effect and ±100 for the full control effect; nearly all actives have a fitted effect of over 55% in size
RORgamma inh: ROR gamma (mouse) transcription inhibition; P51450; Drosophila S2 Gal4-RORgamma UAS-luciferase reporter, 20 h; Potency, µM (highest dose often 53.6 µM), for the others: at the highest dose activity change, negative = inhibition, actives largely listed as inhibitors; actives 5.4% (n = 310,000); note: potency is the fitted concentration of half-maximal effect; % is set by controls: 0 for no effect and ±100 for the full control effect; nearly all actives have a fitted effect of over 60% in size
Target sequence (P51450 whole entry, looked up, the tested form may be a part): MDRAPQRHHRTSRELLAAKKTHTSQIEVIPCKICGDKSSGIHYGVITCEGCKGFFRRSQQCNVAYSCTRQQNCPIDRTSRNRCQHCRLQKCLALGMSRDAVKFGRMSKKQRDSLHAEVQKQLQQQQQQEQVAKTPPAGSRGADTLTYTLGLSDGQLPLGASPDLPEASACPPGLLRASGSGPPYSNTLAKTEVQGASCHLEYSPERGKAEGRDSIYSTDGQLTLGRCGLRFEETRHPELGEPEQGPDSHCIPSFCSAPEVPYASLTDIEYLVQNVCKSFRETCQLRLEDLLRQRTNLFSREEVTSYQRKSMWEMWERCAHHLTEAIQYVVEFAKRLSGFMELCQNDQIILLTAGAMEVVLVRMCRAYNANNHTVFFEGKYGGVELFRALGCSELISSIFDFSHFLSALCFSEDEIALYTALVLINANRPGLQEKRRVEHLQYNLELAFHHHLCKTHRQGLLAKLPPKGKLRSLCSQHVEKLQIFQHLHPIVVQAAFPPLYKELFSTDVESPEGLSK
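Read-out: Photinus luciferase luminescence; inhibitors lower reporter signal. Insect Schneider cells with Gal4-ROR gamma fusion under metallothionein promoter, UAS reporter; 700 uM final copper sulfate induction, 20 hr, ambient temperature.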
TRPV1 potentiator: enhances activation of the human vanilloid receptor TRPV1; potentiation, % at 8.33 µM; AID 540277; actives 0.02% (n = 320,000); Q8NER1; TRPV1-expressing cells, Fluo-8 calcium influx, capsaicin EC20 potentiation; in the data active = potentiation above about 80%; inconclusive = between about 30% and that limit; note: 0% is about no effect
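Cells expressing TRPV1 were dye-loaded with Fluo-8 and read kinetically: 10 s baseline, 3 min after compound (agonist portion), then 2 min after EC20 capsaicin (allosteric enhancer portion). Calcium-bound dye fluorescence at 480/520 nm.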
An asterisk follows results filed as active; ? = inconclusive; nt = no result shown; [ ] = remark or other dose. Only some compounds are listed: those with a hit (about 5.8% of all), similar ones and a draw of the others. Unless noted, calls come from the whole dose curve; as a rule, active = well fitted curve in the direction sought with a large enough effect; inconclusive = small, poorly fitted or top-dose-only effect, or another doubt; inactive = no such curve, though single readings can be large; an effect the other way counts as inactive or inconclusive.

SMILES | TRPV1 ag | VP16 counter | uPA generation | RORgamma inh | TRPV1 potentiator
CCOC(=O)C1=C(COC(=O)CCNS(=O)(=O)c2ccc(C)c(C)c2)NC(=O)NC1C (stereo unspecified) | 14 | nt | -7% | nt | -5
Cc1cc(C)c(C)c(S(=O)(=O)ON2C(=O)c3ccccc3C2=O)c1C | 3 | 13µM* | -7% | ? | 7
CCCN1CCC(=O)N(C(CSc2ccc(C)cc2)CC(C)C)CC1 (stereo unspecified) | nt | -1% | nt | 38% | nt
CC(=O)N/C(=N\c1nc(C)cc(C)n1)Nc1ccccc1Cl | 3 | 2% | -5% | -13% | 5
O=C1NC(Nc2nccs2)(C(F)(F)F)C(=O)N1CCc1ccccc1 (stereo unspecified) | 1 | ? | 5% | 13µM* | 0
O=C(Nc1ccc(Cl)cn1)C1C(c2ccccc2)C1(Cl)Cl (stereo unspecified) | ? | 6% | 1% | ? | -7
O=C(CN(C1CCCCC1)S(=O)(=O)c1ccc(Cl)cc1)NCc1ccncc1 | ? | 1% | 6% | -36% | -33
CNc1ccncc1S(=O)(=O)NC | 2 | -19% | 0% | 5% | 3
O=C(NC(=S)Nc1ccccc1[N+](=O)[O-])c1ccccc1 | 19 | 2µM* | -8% | ? | -10
Cn1cccc1/C=N/n1c(-c2ccc(C(C)(C)C)cc2)n[nH]c1=S | 18 | ? | 13% | 2.2µM* | 5
COc1ccccc1/C=C/c1ccc2cccc(O)c2n1 | -1 | ? | -3% | 4µM* | -1
CC1(C)C2CC=C(/C=N/NC(=O)c3ccccc3O)C1C2 (stereo unspecified) | ? | ? | -1% | 8.9µM* | -23
CCCn1c(=N)n(CC(=O)c2ccc([N+](=O)[O-])cc2)c2ccccc21 | -5 | -8% | -2% | 1.6µM* | 9
COc1ccc(C(=O)NC(=S)Nc2cccc3ncccc23)cc1[N+](=O)[O-] | 0 | ? | -13% | ? | -8
O=[N+]([O-])c1cc(S(=O)(=O)N2CCCCCC2)ccc1F | -1 | 4.5µM* | -10% | 5.6µM* | -3
COc1cc(C=O)ccc1OS(=O)(=O)c1ccc(NC(C)=O)cc1 | 0 | 25µM* | 6% | -43% | 21
Cn1cccc1/C=N/N1CCN(c2ccccc2)CC1 | ? | -1% | 1% | -6% | -15
C/C(=N/NC(=O)CN(c1ccccc1)S(=O)(=O)c1ccccc1)c1ccccc1O | -2 | 0.79µM* | -18% | 0.71µM* | 8
O=C(CSc1ccccn1)N/N=C/c1ccccc1[N+](=O)[O-] | 4 | ? | -4% | 18% | -3
Cc1cccc(C(=O)NNC(=O)c2ccccc2O)c1 | 1 | ? | -20% | 13µM* | 1
NNc1ccc(Cl)nn1 | -1 | ? | -3% | 10µM* | ?
COC(=O)CSc1n[nH]c(-c2ccncc2)n1 | 1 | nt | 0% | -6%[0.365 µM] | 3
CCOc1cc(/C=N/Nc2ncnc(Cl)c2N)ccc1O | 0 | ? | -5% | 20µM* | 7
CC(=O)N1CCC[C@@]2(CCN(Cc3nccs3)C2)C1 | nt | 1% | nt | -9% | nt
CC12C=CC(=O)C=C1CCC1C2=CCC2(C)C1CC[C@@H]2C(=O)CN1CCN(c2cc(N3CCCC3)nc(N3CCCC3)n2)CC1 (stereo partly specified) | nt | 2% | nt | 7% | nt
SMILES | TRPV1 ag | VP16 counter | uPA generation | RORgamma inh | TRPV1 potentiator
O=C(NC(=S)Nc1ccccc1)c1csnn1 | -1 | ? | -2% | 5.6µM* | 21
COc1cccc2cc(-c3ccnc(=S)[nH]3)oc12 | 1 | ? | nt | 2.8µM* | 11
COC(=O)[C@H](CCSC)NC(=O)C/C=C\[C@@H](C)CO | nt | -7%[10 µM] | nt | -6%[10 µM] | nt
CCOc1ccc(C(=O)Nc2nnc(C3=COCCO3)o2)cc1 | 0 | 1µM* | 4% | 2.5µM* | -5
Cc1cc(NC(=O)c2ccc(C)c([N+](=O)[O-])c2)no1 | 18 | -11% | 4% | 6.3µM* | -17
CC(C)(C)c1ccc(/C=N/Nc2nncn2N)cc1 | 0 | ? | -9% | -33% | 0
COc1cc(/C=N/Nc2nc(=O)[nH]nc2C)cc(OC)c1O | -1 | -14%[10 µM] | 0% | -32% | 6
O=C(COc1ccccc1)OC(C(=O)c1ccccc1)c1ccccc1 (stereo unspecified) | 2 | -8% | 3% | 11µM* | 0
Cc1noc2ncnc(Sc3c(Cl)cccc3Cl)c12 | -1 | 16µM* | -16% | -111% | 8
Cc1cccc(NCC(=O)c2c(N)n(C)c(=O)n(C)c2=O)c1C | 1 | -4% | 6% | -1% | 8
CC(=N\NC(=O)c1ccccc1)/C(=N/O)C(=O)Nc1ccccc1 | -1 | ? | 4% | 5µM* | -7
CNC(=S)N/N=C/c1ccc(-c2ccc(C(=O)O)cc2)o1 | -1 | -26% | -7% | 4µM* | 2
O=C(N/N=C/C=C\c1ccccc1)c1cnccn1 | 19 | -19% | 2% | -5% | -20
CCn1c(-c2ccccc2)c[nH]c1=S | -7 | 8.9µM* | -2% | 1.1µM* | 6
NC(=S)N=Nc1c(O)n(CCCl)c2ccccc12 | -4 | 3.2µM* | 1% | 1µM* | -5
COc1cccc(/C=N/n2c(C)nc3ccccc32)c1OC | ? | 8.9µM* | -6% | 3.2µM* | -18
CCC1OC(=O)C[C@@H](O)[C@H](C)[C@@H](OC2OC(C)CC(N(C)C)C2O)[C@@H](CC=O)C[C@@H](C)C(=O)/C=C/[C@]2(C)OC2C1C (stereo partly specified) | nt | -19% | nt | 4% | nt
COc1ccc(-c2cnn(-c3ccccc3)c2N)cc1OC | 8 | -6% | -2% | 10% | -5
Cc1ccc(-n2c(-c3ccc(Cl)cc3Cl)n[nH]c2=S)cc1 | 2 | 5µM* | -3% | 3.2µM* | 0
COc1ccc(S(=O)(=O)Nc2ccc(Cc3ccncc3)cc2)cc1C | 0 | 22µM* | 3% | 32% | 8
CC(C)(CO)N1CCN(C(=S)Nc2ccccc2)CC1 | 5 | 1% | -10% | -9% | -9
